3T3 cytotox – cytotoxic compounds in NIH 3T3 cells. NIH 3T3 viability, CellTiter-Glo ATP luminescence, 48-72 h. Potency, µM (titrated, usually from 96.7 µM), without a hit: at the top dose activity change, negative = cytotoxicity, hits mostly inhibitors. hit rate 4.3% among 94,000. AID 1345082; note: nearly all actives have a fitted effect of over 55% in size
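Cytotoxicity is measured as loss of cellular ATP: NIH 3T3 cells (400/well) are exposed to compound for 48 or 72 hr at 37 °C, then CellTiter-Glo luminescence is imaged after 10 min at room temperature.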
NPR1 antag – human Npr1 receptor antagonism | hit rate 1.6% among 76,000 | HEK293 hNpr1 GloSensor cGMP, ANP-stimulated luminescence | Potency, µM (doses to about 46.3 µM), without a hit: at the top dose activity change, negative = inhibition, hits mostly inhibitors | AID 1347048; calls by dose curve; note: nearly all actives have a fitted effect of over 60% in size
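HEK293 cells stably expressing human Npr1 and cGMP GloSensor pGS-40F, loaded 2 h with 2% GloSensor reagent, given compound 30 min at room temperature. Luminescence read before and 20 min after 0.1 nM hNppA.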
HEK cytotox – cytotoxic compounds in HEK 293 cells; HEK 293 viability, ATP luminescence (CellTiter-Glo), 48-72 h; Potency, µM (top dose mostly 115 µM), for inactives: at the top dose activity change, negative = cytotoxicity, most hits filed as inhibitors; hit rate 6.6% among 94,000; note: nearly all actives have a fitted effect of over 60% in size
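HEK 293 cells at 250 cells/well were exposed to compounds by pintool transfer for 48 or 72 hr at 37 degree Celsius, 5% CO2. Viability was read as ATP-coupled luminescence with CellTiter-Glo after 10 min at room temperature.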
Luciferase inh – inhibitors of firefly (Photinus pyralis) luciferase | P08659 | purified P. pyralis luciferase, luminescence, biochemical | Potency, µM (top dose mostly 115 µM), hits mostly inhibitors | hit rate 2.5% among 76,000 | AID 1347043; note: nearly all actives have a fitted effect of over 65% in size
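Luminescence read by CCD imaging after purified firefly luciferase (10nM final) was added to substrate buffer holding 10uM D-luciferin and 10uM ATP, pH 7.5, pre-dosed with compound.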
GPT2 inhibitor – inhibitors of human GPT2 alanine aminotransferase | Q8TD30 | Recombinant GPT2, coupled pyruvate oxidase/HRP Amplex Red fluorescence | Potency, µM (doses to about 57.7 µM), for inactives: at the highest dose activity change, negative = inhibition, usual class: inhibitors | hit rate 0.25% among 100,000 | AID 1671188; note: nearly all actives have a fitted effect of over 60% in size
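Recombinant GPT2 (10ng/uL) with 250uM a-KG and 2mM L-alanine, 30 min at room temperature, in HEPES pH 7.5 buffer. Pyruvate detected by pyruvate oxidase/HRP/Amplex Red fluorescence after 30 min in the dark; AOA (50uM) as positive control.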
An asterisk follows results filed as active; i = inactive; ? = inconclusive; . = no result given; ! = not confirmed by another sample; [ ] = remark or other dose. An excerpt weighted towards active compounds, which were near 10% of everything screened. Unless noted, calls come from the whole dose curve; as a rule, active = well fitted curve in the direction sought with a large enough effect; inconclusive = small, poorly fitted or top-dose-only effect, or another doubt; inactive = no such curve, though single readings can be large; an effect the other way counts as inactive or inconclusive. % is set by controls: 0 for no effect and ±100 for the full control effect; potency is the fitted concentration of half-maximal effect.

SMILES	3T3 cytotox	NPR1 antag	HEK cytotox	Luciferase inh	GPT2 inhibitor
Cc1nn(-c2ccccc2)c2c1C(C1CC1)N(C1CN(C(=O)c3cccc(Cl)c3)C1)C2=O (centres undefined)	-28%	.	-23%	.	.
CSc1ccc(CNC(=O)c2cc3c(=O)[nH]c(C)cn3n2)cc1	-25%	9%	-9%	13µM*	i
COc1ccccc1-c1ccc(CN2CCC(NC(=O)c3ccc(C(F)(F)F)cc3)C2)cc1 (centres undefined)	?	.	25µM*	.	.
COc1ccccc1-c1nc(C(=O)NC(C)C)n2ccncc12	?	-7%[70.6 µM]	?	i	i
CC(=O)N1CC2(CCCN(Cc3ccccn3)C2)Cc2ccccc21 (centres undefined)	-10%	.	-18%	.	2%
O=C([C@H]1CCCN1C(=O)c1ccccc1F)N1CCC(N2CCOC2=O)CC1	3%	.	i	.	i
COC(=O)[C@@H]1Cc2c([nH]c3ccccc23)[C@H]2C[C@@H](NC3CC3)C[C@@H](c3ccc(F)cc3)N21	28µM*	?	8.9µM*	i	-24%[88.5 µM]
C#CCNC(=O)C1CCN(c2nccc(Nc3ccc(C)cc3)n2)CC1	?	.	50µM*	.	i
COc1cc(CNc2nc(-c3c(C)noc3C)cc3cc(CN(C)C)oc23)cc(OC)c1	?	-2%[70.6 µM]	?	i	i
COc1ccc(CNC(=O)c2cc3n(n2)CC(c2ccc(Cl)cc2)OC3)cc1OC (centres undefined)	?	?	?	i	-7%
COc1cccc(C(=O)N2CCCN(c3ccnc4ccnn34)CC2)c1	-22%	.	-16%	.	i
Cn1cccc1CN1CCC12Cc1ccccc1NC2=O (centres undefined)	-16%[138 µM]	6%[70.6 µM]	?	i	i
CCOC(=O)CNC(=O)CCc1conc1-c1ccc(OC)cc1	0%	-7%	-10%	?	2%
CC1=C[C@@H](CN2CCCCC2)[C@H](C(C)C)C[C@H]1Cc1nnc(-c2cncn2C)o1	?	2%[70.6 µM]	100µM*	i	i
O=C(c1cc2ccccc2[nH]1)N1C[C@@H](CO)[C@H](c2nc(C3CC3)no2)C1	?	-12%	?	i	i
Cc1cccc(N2CCN(C(=O)c3noc(-c4ccc5c(c4)OCO5)n3)CC2)c1	?	-1%	?	22µM*	-2%
CC(C)NC(=O)NC1CCN(Cc2cccc(-c3cccs3)c2)CC1	?	.	?	.	i
COc1ccc(-c2cc(C(=O)NCc3cccc(Cl)c3)c3cnn(C)c3n2)cc1	?	.	-25%	.	-12%
CCS(=O)(=O)N1CCOC[C@H](Oc2ccc(C(F)(F)F)cn2)C1	?	-1%[70.6 µM]	-11%[172 µM]	i	3%[88.5 µM]
COCCn1cnc2ccc(-c3ccccc3)nc2c1=O	?	7%[70.6 µM]	3%[230 µM]	?	i
COc1ccc(CNC(=O)[C@@H]2CCC[C@@H](NCc3cccc(Cl)c3)CN(C)C(=O)C2)cc1	?	-19%	?	i	-3%
COc1ccccc1-c1cn2c(n1)CO[C@@H](CNC(=O)c1ccc(Cl)cc1)C2	?	-10%[70.6 µM]	100µM*	i	0%[88.5 µM]
O=C(NC1CCCCCC1)c1nc2sccn2c1-c1ccc(F)cc1	?	.	-35%[172 µM]	.	2%[88.5 µM]
COc1cccc(C(=O)N2CCN(c3ccc4ncc(-c5cccc(C(F)(F)F)c5)n4n3)CC2)c1	11µM*	.	?	.	.
COCCOC(=O)C1=C(C)N=C2SC=C(CC(=O)N3CCCCC3C)N2C1c1ccccc1 (centres undefined)	-16%	-9%	35µM*	i	1%
SMILES	3T3 cytotox	NPR1 antag	HEK cytotox	Luciferase inh	GPT2 inhibitor
Cc1ccc(CN2CCCOCCNC(=O)CC2)s1	-10%	-1%	4%	i	i
O=C(Nc1ccc(F)cc1)N1CCOc2ccc(CN3CCc4ccccc4C3)cc2C1	?	-4%	?	i	i
COc1cccc(-c2cc3c(=O)n(CCNC(=O)C(C)Oc4ccccc4)ccn3n2)c1 (centres undefined)	?	?	45µM*	?	2%
COc1ccc(Nc2ccnc(N3CCC(NC(=O)Cc4cccc(Cl)c4)CC3)n2)cc1	20µM*	.	25µM*	.	-19%
CCCS(=O)(=O)N1CC(c2nc(Cc3cccnc3)no2)C1	-37%	.	-8%	.	-5%
COc1ccc2[nH]c3c(c2c1)CCNC31CCN(Cc2ccc(F)c(F)c2)CC1	35µM*	-12%	?	i	-6%
O=C(c1ccccc1)N1CCC(c2nn(-c3ccccn3)c(=O)[nH]2)CC1	-5%	.	i	.	-1%
Cc1nn2c(c1-c1ccccc1C(C)C)N(Cc1ccc(C(=O)O)s1)CCC2	?	-8%[70.6 µM]	?	i	i
Cc1csc(NC(=O)c2nc(C(O)c3cccc(O)c3)oc2C)n1 (centres undefined)	?	?	?	i	?
CCCNC(=O)NC[C@@H]1C=C(C)[C@H](Cc2nc3ccccc3[nH]2)C[C@H]1C(C)C	35µM*	?	100µM*	i	2%[88.5 µM]
CN(Cc1cccnc1)c1nc2c(c(=O)[nH]1)CCN(Cc1ccccc1C(F)(F)F)CC2	?	?	20µM*	i	i
C=CCOc1c(OC)ccc2c1CN(CC1CC1)C(=O)CCN2CC(O)COc1ccc(OC)cc1 (centres undefined)	?	.	40µM*	.	.
COc1ccc(-c2ccnc(-c3nnc(C)n3CCN3CCOCC3)c2)cc1OC	100µM*	1%[70.6 µM]	-25%[172 µM]	i	i
CC1=C[C@@H](CNS(=O)(=O)c2cccc(F)c2)[C@H](C(C)C)C[C@H]1CC(=O)O	45µM*	-1%[70.6 µM]	-31%[172 µM]	i	-50%[88.5 µM]
Cc1nn(-c2ccccc2)c2c1C(C1CC1)N(C1CN(C(=O)c3ccccc3Cl)C1)C2=O (centres undefined)	13µM*	.	?	.	.
Cc1cc(=O)n(CC(=O)Nc2ccc(F)c(Cl)c2)c(N2CCOCC2)n1	-15%	-13%	?	i	-20%
Cc1ccc(-c2cn3c(n2)CO[C@@H](CNCc2ccccc2Cl)C3)cc1	89µM*	?	89µM*	i	-10%[88.5 µM]
CC(C)C[C@@H]1N[C@H](C(=O)NCc2ccncc2)Cc2cn(Cc3ccncc3)c3cccc1c23	?	-2%	50µM*	i	i
CCCC(=O)N1CCC(Oc2cnc3c(ccn3-c3cncnc3)c2)CC1	10µM*	4%[70.6 µM]	?	i	1%[88.5 µM]
CN1c2cc(C(=O)Nc3ccc(Cl)c(Cl)c3)ccc2C(=O)N2CCCCCC21 (centres undefined)	?	-1%	-30%	i	-2%
